This passage reports cell viability, % of control (lower = more cytotoxic) results from PubChem BioAssay (NCATS).

A short description of this assay: High-throughput drug toxicity screening in the BPDCN cell line Gen2.2 (AID 1224824). Conditions: Gen2.2 BPDCN cells; at 45.8 µM (top of the series) unless noted. An excerpt:
Blastic plasmacytoid dendritic cell neoplasm (BPDCN) is a rare, aggressive and largely incurable hematologic malignancy originating from plasmacytoid dendritic cells (pDCs). Although an initial response to chemotherapy is common, BPDCN prognosis is extremely poor and most patients relapse with drug-resistant disease leading to a median overall survival of ~1 year after diagnosis. To explore novel potential therapeutic strategies in BPDCN, we performed a high-throughput drug toxicity screening in BPDCN cell liens, using of a library of 1,912 small molecules, enriched for compounds that are either approved or in early stages of development for cancer therapy.
A total of 500 exponentially growing Gen2.2 cells were seeded per well in 5 uL of media (RPMI + Glutamine, without phenol red plus10% FBS and 1X Pen/Strep) into 1536-well solid white high base tissue culture treated Greiner One Bio Plates (789173-F), using a multidrop combi dispenser and a small sterile cassette. Compounds and controls totaling 23nL per well (negative control DMSO and positive control 9.2 uM Bortezomib-final) were immediately added to the plates using a 1536 head pin tool from Kalypsys. The plates were then covered with stainless steel gasket lids from Kalypsys and incubated for 48 hours at 37C under 95% relative humidity with 5% CO2. After 48 hours, the plates were removed and allowed to reach room temperature before 3 uL of Cell Titer Glo reagent (Promega) were added using an Aurora Flying Reagent Dispenser Bioraptor. The plates were then spun at 1000 rpms to remove bubbles and incubated for 15 minutes at room temperature before reading on a ViewLux using a luminescent filter with a 10 second exposure. The relative luciferase units were used to calculated percent activity using DMSO as 100% and Bortezomib as 0%.
Consider `CO[C@H]1C=CO[C@@]2(C)Oc3c(C)c(O)c4c(O)c(c5c(c4c3C2=O)NC2(CCN(CC(C)C)CC2)N=5)=NC(=O)C(C)=CC=C[C@H](C)[C@H](O)[C@@H](C)[C@@H](O)[C@@H](C)[C@H](OC(C)=O)[C@H]1C`, for which the cell viability, % of control (lower = more cytotoxic) was 106%.
On to `c1cc(-c2sc(-c3ccncc3)c(-c3ccncc3)c2-c2ccncc2)ccn1`, for which the cell viability, % of control (lower = more cytotoxic) was determined as 64.5%.
The same measure for `Nc1ncnc2c1nc(Cl)n2[C@@H]1O[C@H](CO)[C@@H](O)[C@@H]1O`: 6.19%.
With `O=C(NCc1ccccc1)c1csc(Nc2ccncn2)n1`, the cell viability, % of control (lower = more cytotoxic) stood at 1.93%.
The same measure for `Cc1nnc(C(C)C)n1C1C[C@H]2CC[C@@H](C1)N2CC[C@H](NC(=O)C1CCC(F)(F)CC1)c1ccccc1` (stereo not given in full): 75.3%; for `O=C(NCc1ccncc1)C12C[C@H]3C[C@@H](C1)CC(c1ccc(Cl)cc1)(C3)C2`: 16.2%.
The same measure for `CC1(C)CCC2=C(O1)c1ccccc1C(=O)C2=O`: 4.24%.
The same measure for `Cc1c[nH]c(C=C2C(=O)Nc3ccccc32)c1CCC(=O)O`: 45%; for `COc1cc2ncnc(-n3nc(-c4ccccn4)nc3N)c2cc1OC`: 59.8%.
As for `O=C(Nc1cc(Cl)cc2c1[nH]c1cnccc12)c1cccnc1`, the cell viability, % of control (lower = more cytotoxic) was found to be 67.6%.
In the case of `CCn1cc(C(=O)O)c(=O)c2ccc(C)nc21`, the cell viability, % of control (lower = more cytotoxic) was 120%.
The same measure for `CC=CC(=O)N(CC)c1ccccc1C`: 116%; for `O=c1cc(-c2ccccc2)oc2cc(O)c(O)c(O)c12`: 151%; for `CC1(C)CCC[C@@]2(C)[C@@H]1CC[C@@]1(C)OC(=O)C[C@H]21`: 95%.
The same measure for `NC(=O)c1cccc2[nH]c(-c3ccc([C@H]4CCCN4)cc3F)nc12`: 104%.
The same measure for `CCNc1cc(NC2CCC(O)CC2)nc(Nc2ccc3c(ccn3Cc3ccccc3)c2)n1` (stereo not given): 21.8%; for `CON=C(C(=O)N[C@@H]1C(=O)N2C(C(=O)OCOC(=O)C(C)(C)C)=C(C=Cc3scnc3C)CS[C@H]12)c1csc(N)n1`: 90.5%; for `COc1cccc(-c2cc(=O)c3ccccc3o2)c1N`: 45.3%.
As to `CC[C@@H]1C=C(C)C[C@H](C)C[C@H](OC)[C@H]2O[C@@](O)(C(=O)C(=O)N3CCCC[C@@H]3C(=O)O[C@H](C(C)=C[C@@H]3CC[C@H](Cl)[C@H](OC)C3)[C@H](C)[C@@H](O)CC1=O)[C@H](C)C[C@H]2OC`, the cell viability, % of control (lower = more cytotoxic) turned out to be 12.7%.
The same measure for `CC(C)[C@H](CO)Nc1nc(Nc2ccc(C(=O)O)c(Cl)c2)c2ncn(C(C)C)c2n1`: 9.58%; for `C[C@]12CCC3c4ccc(O)cc4CCC3C1CCC2=O` (stereo not given in full): 54%.
The same measure for `Cc1ccc([C@@H]2O[C@H](CO)[C@@H](O)[C@H](O)[C@@H]2O)cc1Cc1ccc(-c2ccc(F)cc2)s1`: 126%.
The same measure for `Cc1c(NC(=O)c2ccc(C(C)(C)C)cc2)cccc1-c1cn(C)c(=O)c(Nc2ccc(C(=O)N3CCOCC3)cc2)n1`: 29.7%; for `COc1ccc2cccc(CCNC(C)=O)c2c1`: 206%; for `CC(C(=O)O)c1ccc(-c2ccccc2)c(F)c1` (stereo not given): 84.9%.
In the case of `CS(=O)c1ccc(-c2nc(-c3ccc(F)cc3)c(-c3ccncc3)[nH]2)cc1` (stereo not given), the cell viability, % of control (lower = more cytotoxic) came to 41.2% [at 92.2 µM].
On to `CCC(=O)NC[C@H](Cc1ccc(OCCc2nc(-c3ccccc3)oc2C)cc1)NC(C)=CC(=O)c1ccc(C(F)(F)F)cc1`, for which the cell viability, % of control (lower = more cytotoxic) worked out at 96.4%.
On to `COc1cc(Nc2ncc(F)c(Nc3ccc4c(n3)NC(=O)C(C)(C)O4)n2)cc(OC)c1OC`, for which the cell viability, % of control (lower = more cytotoxic) is 53.6%.
The same measure for `OC[C@H]1O[C@@H](Oc2cc(O)cc(C=Cc3ccc(O)cc3)c2)[C@H](O)[C@@H](O)[C@H]1O`: 71.3%; for `CC[C@@]1(O)C[C@H](O[C@H]2C[C@H](N(C)C)[C@H](O[C@H]3C[C@H](O)[C@H](O[C@H]4CCC(=O)[C@H](C)O4)[C@H](C)O3)[C@H](C)O2)c2c(cc3c(c2O)C(=O)c2c(O)cccc2C3=O)[C@@H]1C(=O)OC`: 5.55%; for `Cc1ccc(Nc2cc(-c3cccc(N4C(=O)c5ccccc5C4=O)c3)ncn2)cc1NS(C)(=O)=O`: 52.3%.
The same measure for `N#CC1(c2ccc(NC(=O)c3cccnc3NCc3ccncc3)cc2)CCCC1`: 286%; for `OC[C@H]1O[C@@H](n2cnc3c2NC=NC[C@@H]3O)C[C@H]1O`: 188%; for `NC(=O)c1cnc(-c2ccc(C3(N)CCC3)cc2)c(-c2ccccc2)c1`: 80.1%.
Take `COc1cc(N2CCC(N3CCN(C)CC3)CC2)ccc1Nc1ncnc(Nc2ccccc2S(=O)(=O)C(C)C)n1`: the cell viability, % of control (lower = more cytotoxic) was 2%.
The same measure for `O=c1cc(CN2CCOCC2)occ1OCCCCCSc1ccnc2cc(C(F)(F)F)ccc12`: 186%; for `COc1ccc2c(Oc3ccc(NC(=O)c4c(C)n(CC(C)(C)O)n(-c5ccccc5)c4=O)nc3)ccnc2c1`: 29.7%; for `Cc1cccc(Nc2nc(-c3ccncc3)cs2)c1`: 75.6%.
The same measure for `Cc1[nH]c(C=C2C(=O)Nc3ccc(S(=O)(=O)Cc4c(Cl)cccc4Cl)cc32)c(C)c1C(=O)N1CCC[C@H]1CN1CCCC1`: 6.62%; for `COc1ccc2c(Oc3ccc(NC(=O)c4c(C)n(CC(C)(C)O)n(-c5ccccc5)c4=O)cc3F)ccnc2c1`: 16.8%.
